Screens (PubChem)
D1 ag: human D1 receptor agonism. HEK293 T-REx D1 cells, calcium flux, agonist mode. activation, % at 2 µM. actives 1% (n = 360,000). AID 504660; further: 0% is about no effect
Target sequence (P21728 whole entry, looked up): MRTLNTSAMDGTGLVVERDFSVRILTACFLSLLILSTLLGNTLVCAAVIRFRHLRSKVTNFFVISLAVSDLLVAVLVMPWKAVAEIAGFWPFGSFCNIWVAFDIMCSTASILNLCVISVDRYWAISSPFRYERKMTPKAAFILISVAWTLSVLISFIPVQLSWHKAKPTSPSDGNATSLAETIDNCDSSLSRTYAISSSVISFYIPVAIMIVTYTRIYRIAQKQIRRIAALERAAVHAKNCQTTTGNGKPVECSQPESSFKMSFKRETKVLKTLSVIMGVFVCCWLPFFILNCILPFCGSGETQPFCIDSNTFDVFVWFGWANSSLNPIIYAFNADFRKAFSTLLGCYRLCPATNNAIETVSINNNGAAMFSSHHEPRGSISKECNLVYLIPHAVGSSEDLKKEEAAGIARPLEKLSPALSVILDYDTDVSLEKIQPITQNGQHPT
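Agonism was scored from calcium flux recorded over 180 s (1 read/s) after pintool compound addition, following a 10-cycle baseline. Cells were inducible force-coupled HEK293 TREx D1, plated overnight at 30 C and loaded with no-wash calcium dye.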
TRHR agonist: activates the human TRH receptor; AID 493084; P34981; activation, % at 2 µM; actives 0.18% (n = 360,000); TRHR cells, calcium flux fluo-8, FDSS agonist mode; further: 0% is about no effect
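Steps: seed TRHR cells overnight; add fluo-8 no-wash Ca dye, RT 30 min–1.5 h; record 10 s baseline; pin-transfer compounds; monitor fluorescence 1 cycle/s for the agonist window. Calcium increases flag candidate agonists.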
TRHR enhancer: allosterically enhances the human TRH receptor; actives 0.66% (n = 360,000); P34981; TRHR cells, fluo-8 calcium fluorescence, EC20 TRH enhancement; enhancement, % at 2 µM; in the data active means enhancement above about 30%; further: 0% is about no effect
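TRHR-expressing cells loaded with fluo-8 calcium dye were read kinetically (ex 480/em 530) during compound addition, then stimulated with an EC20 of TRH (10 nM final). Enhancement of the Gq-mediated intracellular calcium response was scored.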
D1 potentiator: human D1 dopamine receptor positive modulation; AID 504651; P21728; HEK293 TREx D1 cells, calcium flux, dopamine EC20 potentiation; actives 0.036% (n = 360,000); potentiation, % at 10 µM; in the data active means potentiation above about 30%; further: 0% is about no effect
D1 antag: blocks dopamine activation of the human D1 receptor; activity change, negative = inhibition, % at 10 µM; HEK293 TREx D1 cells, calcium flux, dopamine EC80; hits give low values; actives 3.2% (n = 360,000); AID 504652; in the data active means activity change below about -30%; further: on the % scale 0 is the no-effect control and ±100 the full control effect
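Inducible Hek293 Trex D1 cells (tetracycline, overnight, 30 C). Calcium dye 30–90 min RT. Antagonist mode: EC80 dopamine added after 180 s compound read.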
An asterisk follows results filed as active; . = not tested or not shown; ! = not active in a repeat. Shown are actives, neighbours in structure and some others; about 4.7% of the full set was active somewhere. Unless noted, no stated cut-off is given here; in the data, active means activation above about 30%; inactive means the rest.

SMILES	D1 ag	TRHR agonist	TRHR enhancer	D1 potentiator	D1 antag
O=C(O)c1ccccc1C(=O)N1CCN(Cc2ccc3c(c2)OCO3)CC1	4.4	-0.6	14.7	-2.6	-4.0
Cc1ccccc1NC(=O)c1ccc(F)c(S(=O)(=O)N(C)C2CCCCC2)c1	12.6	0.2	-6.6	-1.1	-14.6
COc1cc2c(cc1Cl)/C(=C\CCN(C)C)c1ccccc1S2	14.0	0.2	-1.1	-4.7	-40.9*
O=C(O)c1ccccc1-c1nnc2c(Cl)cc(C(F)(F)F)cn12	0.7	0.6	6.9	-2.8	-37.7*
CCc1ccc(-c2cc(C)no2)cc1S(=O)(=O)NCCCN1CCN(c2ccccc2)CC1	16.8	0.5	-2.3	-5.7	-66.8*
CC1(NC(=O)c2cc(Cl)nc3ccccc23)CCS(=O)(=O)C1 (centres undefined)	-0.6	0.6	-2.2	-5.2	3.6
CCc1ccc(/C=N\n2cnnc2)cc1	2.3	-0.3	0.4	2.1	-3.7
CCOC(=O)CN(c1ccccn1)S(=O)(=O)c1ccccc1	3.5	0.6	-1.1	3.5	10.2
Cc1nc(-c2ccccc2)sc1C1(C)CC(c2c(Cl)cccc2Cl)=NO1 (centres undefined)	6.7	0.8	0.3	-5.0	-4.1
CCOC(=O)c1ccccc1NC(=O)C1CSC2(C)CCC(=O)N12 (centres undefined)	-1.0	-1.0	-0.6	0.1	-5.8
c1ccc(COc2ccc(OCCCN3CCCC3)cc2)cc1	26.4	0.5	-1.3	-3.5	-25.0
CC(C)c1ccc(NC(=O)CSC2=Nc3ccccc3C3=NC(CCC(=O)NCc4cccs4)C(=O)N23)cc1 (centres undefined)	6.5	-0.1	-2.7	-2.2	6.8
CCOC(=O)N1CCN(C(=O)c2ccc3c(c2)ncn3C2CCCC2)CC1	1.0	-0.5	34.5*	-4.5	-12.1
O=C(O)c1cc(-c2ccc(/C=C3\NC(=O)N(c4ccccc4)C3=O)o2)ccc1Cl	4.0	0.1	-4.7	1.4	0.9
O=C(c1nc2ccccn2c1CNCCCn1ncc2ccccc21)N1CCOCC1	0.4	0.4	1.5	-3.0	-42.1*
Cc1nc2ccc(NS(=O)(=O)c3ccc4c(c3)OCCO4)cc2s1	25.1	0.9	-3.0	-2.5	-31.4*
CC1CCCN(CC(=O)N2c3ccccc3Sc3ccccc32)C1 (centres undefined)	8.8	0.2	36.4*	-3.3	9.1
Cc1oc(-c2ccc(C(=O)NC(C)c3ccccc3)cc2)nc1CS(=O)(=O)c1ccccc1 (centres undefined)	-0.7	0.6	5.0	-0.9	-3.8
O=C(CCCCn1c(=O)c2ccccc2n(Cc2cccc(F)c2)c1=O)NCc1ccc2c(c1)OCO2	5.4	1.0	-7.1	0.1	-7.2
COc1cc(CC(=O)OCC(=O)Nc2sccc2C(N)=O)cc(OC)c1OC	11.0	0.8	-3.1	-0.8	-27.1
CN1C(=O)C2(c3ccccc31)c1c(oc3ccccc3c1=O)C(=O)N2CCCO (centres undefined)	2.6	0.1	-0.1	-5.8	-30.9*
Cc1ccc(NC(=O)c2cc([N+](=O)[O-])ccc2N2CCOCC2)cc1C	0.7	-1.0	-2.2	-1.8	-30.0*
COC(=O)c1ccc(NS(=O)(=O)c2ccc3[nH]c(=O)oc3c2)cc1	0.0	0.1	2.5	-11.7	-30.2*
NNC(=O)CNC(c1ccccc1)c1cc(Br)ccc1NC(=O)c1ccc(Br)cc1 (centres undefined)	17.1	-1.0	2.7	-8.4	2.9
COc1ccccc1N1CCN(Cc2ccc(-c3ccccc3[N+](=O)[O-])o2)CC1	2.0	-0.5	-3.0	-8.6	-73.9*
SMILES	D1 ag	TRHR agonist	TRHR enhancer	D1 potentiator	D1 antag
CCOc1ccc(CCNC(=O)Cc2ccc(NC(=O)N3CCSc4ncccc43)cc2)cc1	-1.4	-0.3	1.6	-1.1	-1.4
Cc1ccc(Nc2nc(-c3ccccc3)nc3ccccc23)cc1	1.3	0.2	-6.0	-4.2	-30.2*
Cc1c(OC(=O)CNC(=O)OC(C)(C)C)ccc2c3c(c(=O)oc12)CCC3	4.4	-0.6	-2.0	-9.7	-42.6*
Cc1ccccc1NC(=O)COC(=O)Cc1ccsc1	3.2	-0.2	-0.8	-4.5	-31.1*
Cc1cccc(NC(=S)NNC(=O)c2ccccc2OC(F)F)c1	4.9	-0.6	-9.5	-3.9	-39.5*
Cc1ccc(C(C(=O)NC2CCCCC2)N(Cc2ccccc2)C(=O)Cc2c[nH]c3ccccc23)o1 (centres undefined)	1.8	-0.5	-2.2	-6.3	-82.0*
CCOC(=O)CSc1nc(-c2ccc(Cl)cc2)cc(C(F)(F)F)c1C#N	28.7	2.5	11.7	1.2	6.2
Cc1c(Cl)cccc1NC(=O)c1cc2nc(-c3ccc4c(c3)OCO4)cc(C(F)(F)F)n2n1	1.8	-0.1	11.5	0.8	2.2
C#CCn1c(/C=C/c2ccc(Cl)cc2)nc2ccccc21	5.8	-1.7	-1.1	-3.5	-36.3*
Cc1ccc(NC(=O)CCS(=O)(=O)c2cc3c4c(c2)CCN4C(=O)CC3)c(C)c1	3.8	-0.3	-1.4	-4.2	-8.5
COc1ccc(S(=O)(=O)NC2CCc3ccccc32)cc1OC (centres undefined)	10.8	0.2	-0.4	-5.2	-37.2*
Cc1ccc(S(=O)(=O)Cc2ccc(C(=O)N3CCC(C(N)=O)CC3)o2)cc1	2.4	0.2	35.8*	2.9	6.3
Cn1nccc1C(=O)NC1CCCc2c1cnn2-c1ccc(C(C)(C)C)cc1 (centres undefined)	8.9	0.8	-1.6	-8.7	-11.1
CN1CCN(CCCOc2ccc(-c3ccccc3)cc2)CC1	18.1	1.2	-2.8	-1.1	-32.9*
CCN1C(=O)[C@H]2[C@@H](c3ccc(-c4cc(C(C)=O)cs4)cc3)N3CCC[C@@]3(C(=O)OC)[C@H]2C1=O	-1.1	-0.3	-4.9	-8.6	-31.1*
O=C(Nc1cccnc1)C1CCN(S(=O)(=O)c2cccs2)CC1	0.7	0.1	-2.7	-6.3	-32.3*
NC(=O)c1ccc(NC(=O)COC(=O)/C=C/c2ccc3c(c2)OCO3)cc1	8.1	3.8	-2.3	1.3	-41.3*
COc1ccc(/C=N/NC(=O)c2nc(-c3ccccc3)n(-c3ccccc3)n2)c(O)c1	8.4	3.0	0.7	-7.8	-60.5*
COC(=O)c1ccc(Cn2nnc3sc4c(c3c2=O)CCC(C)C4)cc1 (centres undefined)	4.6	0.4	7.6	0.7	-4.3
COc1ccc(C2C=C(c3ccc(C)cc3)Nc3c(C(=O)Nc4ccccc4)cnn32)cc1 (centres undefined)	3.4	0.1	-6.7	-0.1	10.1
O=c1c(N2CCc3ccccc3C2)csc2ccc(Cl)cc12	3.3	0.6	3.6	-2.0	-7.3
COc1ccc(/C=C/C(=O)Nc2ccc(-c3nnc4n3CCCCC4)cc2)c(OC)c1	3.4	-0.3	34.6*	9.1	-16.0
Cc1cn2c(=O)c(S(=O)(=O)NCCc3ccccc3)c(C)nc2s1	2.6	0.1	3.9	1.0	-0.4
Cc1ccc(-c2nc(SCC(=O)Nc3cc(C)on3)c3c(=O)n(C)c(=O)n(C)c3n2)cc1	1.4	-1.2	-1.4	0.6	7.8
